High-throughput results (PubChem BioAssay)
LANA DNA inh = inhibitors of KSHV C-LANA binding to DNA, primary screen, biochemical, fluorescence polarization, FAM-LBS DNA, MBP-C-LANA, single point; Kaposi's sarcoma herpesvirus LANA C-terminal domain (residues 932-1162) DNA binding; inhibition, % at 9 µM; 0.078% of 340,000 active;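 active = highest replicate inhibition at or above 60% at 9 µM, even if other replicates fall short; inactive = all replicates below 60% inhibition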;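 also: 0% = neutral control wells and 100% = 4 µM acridine orange control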
cardiac RTF act = cardiac RTF calcium sensitivity activators, primary screen, biochemical, IANBD-TnC fluorescence, EC20 calcium | IANBD-labeled TnC RTF fluorescence at EC20 calcium; 0% EC20 calcium, 100% full calcium | Troponin I, cardiac muscle (Homo sapiens) + Troponin T, cardiac muscle (Homo sapiens) + … | 0.24% of 340,000 active | activation, % at 7.2 µM;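 active = activation above the mean over all tested compounds plus 3 SD, cut at about 30% in these data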;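 also: rise in fluorescence read as greater calcium sensitivity of cardiac thin filaments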
IDE inh = human IDE inhibitors in live cells, primary screen, fluorescence polarization, HEK cells, FAbetaB substrate; Insulin-degrading enzyme (Homo sapiens), P14735; FAbetaB cleavage; inhibition, % at 5.59 µM; 0.41% of 320,000 active; AID 434962, 2010;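 active = percent inhibition above the average of all tested compounds plus 3 SD, set per screening campaign, cut at about 16% in these data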;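 also: IDE supplied by intact live HEK cells; FP after avidin binding of uncleaved biotin substrate so inhibition keeps polarization high; 0% = DMSO wells and 100% = 60 µM reference IDE inhibitor Ii1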
Keap1 Nrf2 FP = Keap1-Nrf2 protein-protein interaction inhibitors, primary screen, biochemical, fluorescence polarization, single point; Kelch-like ECH-associated protein 1 (Homo sapiens), Q14145; Keap1 Kelch-Nrf2 peptide fluorescence polarization, 1536-well; inhibition, % at 9.4 µM; 0.15% of 340,000 active; AID 504523, 2011; in the data active = inhibition above about 12%; inconclusive = no clear call, values can overlap the other calls; inactive = below about 7.3%;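 also: human Keap1 Kelch domain with fluorescein labeled Nrf2 9mer peptide probe; 0% = neutral control wells and 100% = peptide positive control; higher means more block of Keap1 binding to Nrf2 peptide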
Target sequence (Q14145 whole entry, looked up, the tested form may be a part): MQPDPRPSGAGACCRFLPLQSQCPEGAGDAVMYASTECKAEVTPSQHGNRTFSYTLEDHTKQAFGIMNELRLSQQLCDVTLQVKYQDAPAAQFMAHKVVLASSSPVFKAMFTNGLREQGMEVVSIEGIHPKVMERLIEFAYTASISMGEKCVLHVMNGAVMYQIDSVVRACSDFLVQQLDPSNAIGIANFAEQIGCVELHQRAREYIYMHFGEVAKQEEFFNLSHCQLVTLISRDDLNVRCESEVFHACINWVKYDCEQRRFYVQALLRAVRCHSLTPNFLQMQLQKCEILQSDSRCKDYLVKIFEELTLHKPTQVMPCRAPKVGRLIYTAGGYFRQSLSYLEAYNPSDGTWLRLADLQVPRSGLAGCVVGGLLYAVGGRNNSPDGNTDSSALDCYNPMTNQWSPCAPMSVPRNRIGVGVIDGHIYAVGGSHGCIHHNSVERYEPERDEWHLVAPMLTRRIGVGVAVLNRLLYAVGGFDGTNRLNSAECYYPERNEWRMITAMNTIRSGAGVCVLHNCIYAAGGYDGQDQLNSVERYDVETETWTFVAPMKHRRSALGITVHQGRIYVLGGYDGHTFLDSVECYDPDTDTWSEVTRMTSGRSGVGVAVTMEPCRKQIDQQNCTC
IDE act = human IDE activators in live cells, primary screen, fluorescence polarization, HEK cells, FAbeta-B substrate; Insulin-degrading enzyme (Homo sapiens), P14735; FAbeta-B cleavage; 0% vehicle, 100% cell-free pure enzyme wells; activation, % at 5.96 µM; 0.073% of 340,000 active;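 active = activation above the mean of all tested compounds plus 3 SD, set per screening campaign, cut at about 17% in these data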
Cardiac RTF inh = cardiac RTF calcium sensitivity inhibitors, primary screen, biochemical, IANBD-TnC fluorescence, EC70 calcium; Troponin I, cardiac muscle (Homo sapiens) + Troponin T, cardiac muscle (Homo sapiens) + …; IANBD-labeled cardiac RTF, Ca2+ fluorescence; inhibition, % at 7.15 µM; 0.12% of 340,000 active; AID 493244, 2011;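 active = inhibition above the mean inhibition of all tested compounds plus 3 SD, cut at about 17% in these data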;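 also: assay run at fixed EC70 calcium of 1.6 mM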
* marks the source's active call; other numbers are inactive results; i = inactive; ? = inconclusive; . = no result shown. The list is not random: actives were taken first. Their share in the collection is about 0.81%.

SMILES	LANA DNA inh	cardiac RTF act	IDE inh	Keap1 Nrf2 FP	IDE act	Cardiac RTF inh
C#CCOCCOCCOCCNc1nc(N2CCN(C(=O)CCCCCCCCCCNC(=O)Cn3cc(CCCCCN)nn3)CC2)nc(N2CCN(C(=O)CCCCCCCCCCNC(=O)[C@H]([C@@H](C)CC)n3cc(CCCCN=C(N)N)nn3)CC2)n1	-12.3	-6.7	4.1	-6.3	41.9*	-3.2
O=C(O)c1ccccc1Nc1ccc([N+](=O)[O-])cc1	0.3	-1.9	-13.5	-8.2	28.4*	-17.4
O=C(CS(=O)(=O)Cc1ccccc1)NCCc1ccc(F)cc1	6.8	-6.6	-7.9	?	1.8	-8.6
Cc1ccc(NC(=O)O/N=C/c2ccc(F)cc2)cc1	0.5	37.2*	-1.8	-2.6	-0.6	-6.1
O=C(C1=NN(c2ccccc2)C2C(=O)N(c3ccc(Cl)cc3)C(=O)C12)c1ccccc1 (stereo not drawn)	4.3	38.3*	15.2	-4.5	-17.8	-30.2
CCN1/C(=C\c2ccc3cc(C)ccc3[n+]2CC)Sc2cc(C)c(C)cc21	-69.3	58.0*	.	-16.9	-169.5	-103.8
CCOc1ccc2[nH]c3c(N4CCc5ccccc5C4)ncnc3c2c1	.	.	28.2*	.	.	.
CCOc1ncccc1C(=O)Nc1ccc(C(=O)Nc2ccc(OC)cc2)cc1	-0.1	-4.9	-1.6	-2.4	-1.0	0.2
Cc1cccc(-n2c(C)cc(/C=C3\C(=N)N4N=C(CC(C)C)SC4=NC3=O)c2C)c1	1.7	2.5	-1.6	0.1	2.2	3.0
CSc1ccc(CNC(=O)Cn2nc(C)c3c(C)n(-c4ccc(C)cc4)nc3c2=O)cc1	-3.7	1.5	6.4	-0.3	8.9	0.1
Cc1ccc2nc(N(CCCN(C)C)C(=O)COc3ccc(Cl)cc3)sc2c1	-0.4	-0.4	0.2	-4.4	21.8*	-5.0
CN(C)c1ccc(/C=C2\N=C(C(C)(C)C)OC2=O)cc1	7.4	29.9*	1.7	2.7	-6.3	-13.9
COc1ccc(N=C2S/C(=C\c3ccc(OCC(=O)O)cc3)C(=O)N2CCc2c[nH]c3ccccc23)cc1	1.3	-7.5	.	-4.8	-2.4	5.2
COc1ccc(NC(=O)CN(C)C(=O)CNC(=O)c2ccc3ccccc3c2)cc1	1.3	4.2	.	-5.1	-3.0	-11.2
Cc1cc(C)c2sc(N(CCCN(C)C)C(=O)COc3ccc(Cl)cc3)nc2c1	3.1	3.5	3.2	-4.6	26.9*	-0.9
COc1ccccc1-n1c(SCC(=O)N2CCc3ccccc32)nc2c(c1=O)SCC2	-0.6	4.0	3.0	-2.1	0.8	-1.9
CCN1/C(=C/c2ccc3cc(C)cc(C)c3[n+]2CC)Sc2cc(C)ccc21	-55.3	66.3*	.	-24.0	-185.7	-138.8
COc1ccccc1C/C(N)=N/OC(=O)COc1cc(C)cc(C)c1C	0.4	-5.0	1.7	-1.9	2.5	3.6
Cc1cc(S(=O)(=O)Cc2noc(-c3c(C)noc3C)n2)c(C)cc1Cl	-1.8	17.9	12.0	-3.5	2.6	-8.4
CCN(C(=O)COC(=O)/C(C#N)=C/c1ccc(N(C)C)cc1)C1CCS(=O)(=O)C1 (stereo not drawn)	-3.9	0.2	2.5	-7.2	-1.5	-3.7
COc1cccc(/C(O)=C/c2nc3ccc(C(=O)NCCc4ccc(Cl)cc4)cc3[nH]c2=O)c1	0.8	99.4*	.	-0.8	-4.4	-2.7
O=[n+]1c2c(n([O-])c3cc(F)c(N4CCCC4)cc31)CCCC2	39.1	79.1*	-5.5	-18.1	1.3	-84.1
CSc1ccccc1C(=O)N1CCN(S(=O)(=O)c2sc(C(=O)O)c(C)c2C(=O)O)CC1	-0.7	1.0	-3.6	1.7	2.6	-9.2
COc1ccc(/C=C2\Oc3cc(OCC(=O)N4CCC(C(=O)O)CC4)ccc3C2=O)c(OC)c1	-16.3	27.8	-15.4	-48.5	28.8*	-36.7
O=c1oc2c(O)cccc2cc1-c1nc2ccccc2[nH]1	2.4	152.9*	.	8.4	60.7*	-282.9
SMILES	LANA DNA inh	cardiac RTF act	IDE inh	Keap1 Nrf2 FP	IDE act	Cardiac RTF inh
Cc1ccc2[nH]c3c(Cl)ncnc3c2c1	0.0	.	3.4	4.3	.	.
COc1ccc(/C=N/NC(=O)c2cc3cc(OC)c(OC)cc3[nH]2)cc1	-0.2	-2.2	1.9	0.8	-2.1	-4.3
Cc1ccc(N=Nc2[nH]c3ccccc3c2O)cc1	2.1	36.2*	15.3	-5.1	-3.4	-46.9
COc1ccc(/C=C2\Oc3cc(OC(=O)N4CCOCC4)ccc3C2=O)c(OC)c1	2.8	36.9*	1.5	0.6	-15.6	-51.1
COc1ccccc1N1C(=O)C2C(C(=O)c3ccccc3)=NN(c3ccc(C)cc3)C2C1=O (stereo not drawn)	.	.	9.0	.	.	.
C#CCOCCOCCOCCNc1nc(N2CCN(C(=O)CCCCCCCCCCNC(=O)[C@H]([C@@H](C)CC)n3cc(CCCCN=C(N)N)nn3)CC2)nc(N2CCN(C(=O)CCCCCCCCCCNC(=O)[C@H](CO)n3cc(CCCCCN)nn3)CC2)n1	-4.4	-4.3	4.2	-10.5	40.4*	10.8
CCN(CC)c1ccc2c(c1)oc(=O)c1c(Cl)cc(=O)oc12	6.2	199.9*	7.4	-1.9	-3.0	-270.3
CC(CCC(C)C(C)(C)C)[C@@H]1CC[C@H]2C3C[C@H](OS(O)(=S)=S)[C@H]4C[C@H](OS(O)(=S)=S)[C@@H](OS(O)(=S)=S)C[C@]4(C)[C@H]3CC[C@]12C (stereo partly drawn) (tested in a mixture with another compound)	123.2*	-23.5	-10.5	84.3*	11.4	56.2*
CCSc1cc(N2CCCC2)nc(-c2ccc(C)cc2)n1	-0.8	0.5	0.8	-2.2	0.7	-3.9
CCCCNC(=O)[C@H]1C[C@H]1[C@@H](O)[C@H](CO)NC(=O)[C@H](Cc1ccccc1)NC(=O)OC(C)(C)C	-0.4	-1.5	-3.4	-2.3	6.2	-10.8
CCCN1C=CC(=C/C=C(\C#N)C(=O)OCC)C=C1	.	.	101.3*	.	.	.
Cc1ccc(CN2CC(C(=O)NNC(=O)c3ccc(F)cc3)CC2=O)cc1 (stereo not drawn)	-2.1	-3.4	1.5	-3.2	-2.0	6.0
CC(C)CC1=NN2C(=N)/C(=C\c3coc4ccccc4c3=O)C(=O)N=C2S1	21.2	230.3*	.	-95.6	-31.8	-256.9
O=C1/C(=C/c2ccccc2)CCCc2ccccc21	0.9	-2.2	2.6	-1.1	4.7	2.0
O=C(c1cccc(NS(=O)(=O)c2cccc(F)c2)c1)N1CCN(c2ccccc2)CC1	-0.5	7.9	-0.5	-1.7	-1.6	-16.9
CC1=CC(=O)c2ccccc2C1=O	1.0	-4.0	1.1	-1.6	3.4	3.4
CN(C)CCCN(C(=O)COc1ccc(Cl)cc1)c1nc2ccc(F)cc2s1	1.2	8.0	7.6	-1.3	17.8*	-5.3
CCN(CC)c1ccc(/C=N/N=C(N)N)c(O)c1	1.9	3.5	-1.6	-3.3	17.5*	-7.8
